Out of some 2,100 compounds screened, about 1,100 (52%) were called active. About 29% were inconclusive and are not listed. Calls come from the whole dose curve; as a rule, active = well fitted inhibition curve with a large enough effect; inconclusive = small, poorly fitted or top-dose-only effect; inactive = no such curve, though single readings can be large or run the other way. So high a share suggests a set chosen from earlier hits. The list shows a part of the results.
Biological target: DNA dC->dU-editing enzyme APOBEC-3F (Homo sapiens) (UniProt Q8IUX4)
Sequence (Q8IUX4 whole entry, looked up): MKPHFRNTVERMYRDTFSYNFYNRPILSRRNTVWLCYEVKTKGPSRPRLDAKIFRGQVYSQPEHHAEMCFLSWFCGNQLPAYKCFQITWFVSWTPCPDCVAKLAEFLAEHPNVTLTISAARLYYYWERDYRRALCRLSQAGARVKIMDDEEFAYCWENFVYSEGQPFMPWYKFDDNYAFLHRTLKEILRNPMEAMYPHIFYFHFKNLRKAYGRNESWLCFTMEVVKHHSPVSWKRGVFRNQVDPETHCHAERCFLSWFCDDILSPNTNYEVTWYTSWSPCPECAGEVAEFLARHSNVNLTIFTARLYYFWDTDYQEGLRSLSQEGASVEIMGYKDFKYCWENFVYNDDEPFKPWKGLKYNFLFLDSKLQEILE
Assay: qHTS for inhibitors of Vif-A3F interactions: Cherry picks counterscreen; note: nearly all actives have a fitted effect of over 65% in size
Details: HeLa A3F-eYFP/Vif cells, eYFP fluorescence, 24 h; series mostly up to 46.1 µM
How it was run: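 HeLa cells stably expressing A3F-eYFP and Vif, cultured overnight, then treated 24 h at 37 degrees C with compounds at several concentrations; yellow fluorescence (488 nm Ex/500-530 nm Em) imaged on Acumen; MG132 positive control.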
Potency is the fitted concentration of half-maximal effect.

Structure (SMILES) | Potency
C(=Cc1c[nH]c2ccccc12)c1ccc2ccccc2n1 | 18.4 µM (active)
COc1cc(C(=O)N/N=C(\C)c2ccccn2)cc(OC)c1OC | 0.559 µM (active)
O=C(Nc1ccc(Oc2ccc(NC(=O)Nc3ccccc3Cl)cc2)cc1)Nc1ccccc1Cl | 18.4 µM (active)
CC1(C(=O)NCc2ccccc2)Cc2c(-c3ccc(C(N)=O)cc3)ccnc2O1 (centres undefined) | 7.9 µM (active)
CCCCN(CCCC)c1ccc(/C=C/c2ccnc3ccccc23)cc1 | 23.1 µM (active)
CCOc1ccc(-c2cc(C(=O)N/N=C(\C)c3cccnc3)c3ccccc3n2)cc1 | inactive
Cc1csc(NC(=O)CCC(=O)N(CC(=O)NC2CCCC2)Cc2ccccc2)n1 | inactive
CCc1ccc(C(=O)NC(=S)Nc2ccc(N3CCOCC3)cc2)cc1 | inactive
N#Cc1c(C(F)(F)F)cc(-c2cccs2)nc1SCC(=O)Nc1cccc(Cl)c1 | inactive
S=C(Nc1ccccc1)N1CCn2c1nc1ccccc12 | inactive
Cc1ccc(/C=N/NC(=O)CCCOc2ccc(Cl)cc2Cl)cc1 | 4.98 µM (active)
CC(=O)c1cccc(-c2ccnc3c2CC(C(=O)NCc2ccco2)O3)c1 (centres undefined) | 1.98 µM (active)
COc1ccccc1OCC(=O)NNC(=O)Nc1ccc(Cl)cc1 | 15.8 µM (active)
Nc1c(C(=O)Nc2ccc(S(=O)(=O)N3CCCC3)cc2)sc2nc3ccc(OC(F)(F)F)cc3cc12 | 23.1 µM (active)
O=C(NCCN1C(=O)S/C(=C\c2ccc(OC(F)F)cc2)C1=O)c1cnccn1 | 7.04 µM (active)
Cc1cccc(-c2noc(-c3ccc(NCc4ccco4)c([N+](=O)[O-])c3)n2)c1 | 14.6 µM (active)
COc1cc(C(=O)OCC(=O)Nc2ccc(N3CCOCC3)cc2)ccc1OCC(C)C | inactive
O=S(=O)(Nc1nc2n(n1)C(c1ccccc1)C=C(c1ccc(Cl)cc1)N2)c1ccccc1 (centres undefined) | inactive
C=CCn1c(O)c(N=NC(=O)CNC(=O)c2ccco2)c2ccccc21 | 11.2 µM (active)
COc1ccc(Cl)cc1NC(=O)CSc1nc2c([nH]c3ccccc32)c(=O)n1-c1ccccc1 | 25.9 µM (active)

Structure (SMILES) | Potency
CCCOc1ccc2cc(C(=O)NCc3ccccc3)c(=O)oc2c1 | inactive
CN(CC(=O)Nc1ccc(Cl)c(C(F)(F)F)c1)C(=O)c1ccc(S(=O)(=O)N2CCOCC2)cc1 | 4.44 µM (active)
CN(C)c1ccc2nc3c(=O)[nH]c(=O)nc-3n(CC(O)C(O)C(O)CO)c2c1 (centres undefined) | 6.51 µM (active)
COc1ccccc1C1c2ccc3ccccc3c2Oc2ncn(CCN(C)C)c(=N)c21 (centres undefined) | 15.8 µM (active)
Cn1c(=O)c2cc(NC(=O)Cc3cccc4ccccc34)ccc2n1-c1ccccc1 | 7.04 µM (active)
CCN1CCc2nc3sc(C(=O)c4ccccc4)c(N)c3cc2C1 | 23.1 µM (active)
COC(=O)CCS(=O)(=O)c1nc(-c2ccccc2)cc(C(F)(F)F)n1 | 12.5 µM (active)
CC[n+]1c(/C=C/Nc2ccccc2)oc2ccc(OC)cc21 | 16.4 µM (active)
CN(C)c1ccc(/C=C(/C#N)C(=O)Nc2nc3c(s2)CCN(Cc2ccccc2)C3)cc1 | 0.314 µM (active)
C[C@]12CCC[C@H](O1)c1c(cc3c(c1O)C(=O)c1c(O)cc(O)cc1C3=O)O2 | 20.6 µM (active)
Cc1noc(C)c1COc1ccc(C(=O)NNC(=O)c2ccccc2)cc1 | 4.98 µM (active)
C=C(NC(=O)C(=C)NC(=O)c1csc(C2=NC3c4csc(n4)C4NC(=O)c5csc(n5)C(C(C)(O)C(C)O)NC(=O)C5CSC(=N5)/C(=C/C)NC(=O)C(C(C)O)NC(=O)c5csc(n5)C3(CC2)NC(=O)C(C)NC(=O)C(=C)NC(=O)C(=C)NC(=O)C(C(C)C)NC2C=Cc3c(C(C)O)cc(nc3C2O)C(=O)OC4C)n1)C(N)=O (centres undefined) | 5.59 µM (active)
C=CCSc1nnc(C)c(/C=C/Nc2ccc(Cl)cc2)n1 | 18.4 µM (active)
CN(C)CCNc1ccc2ncn3c4ccc(O)cc4c(=O)c1c23 | 20.6 µM (active)
CC1C/C(=N\NC(N)=S)c2cc(Cl)ccc2S1 (centres undefined) | inactive
Cc1cc(C)nc(-n2nc(C)cc2NC(=O)c2ccc(F)cc2F)n1 | inactive
COc1ccc(-c2coc3cc4oc(=O)cc(-c5ccccc5)c4cc23)cc1F | 1.98 µM (active)
Cc1cc2nc3c(=O)n(CCc4ccccc4)c(=O)[nH]c3nc2cc1N | 5.17 µM (active)
O=C(Nc1ccccc1-c1nc2ccccc2[nH]1)c1ccc(N2C(=O)CCC2=O)cc1 | 16.4 µM (active)
CN(C)c1ccc(/C=N/NC(=O)c2cc(-c3ccc4c(c3)OCO4)n[nH]2)cc1 | 15.8 µM (active)

Structure (SMILES) | Potency
C=CCN1C=CC(=C/C=C(/C#N)C(=O)OCC)C=C1 | 4.61 µM (active)
CCc1ccc(/C=N/NC(=O)c2cc(-c3ccncc3)nc3ccccc23)s1 | 4.98 µM (active)
CN1/C(=C\C=C(C#N)C#N)C(C)(C)c2ccccc21 | 16.4 µM (active)
Cc1ccc(NC(=O)c2ccc([N+](=O)[O-])s2)cc1S(=O)(=O)N1CCOCC1 | inactive
COc1ccc(C(=O)/C=C/Nc2ccc([N+](=O)[O-])cc2C)c(OC)c1 | 18.4 µM (active)
CC1CC(C)(C)Nc2ccc(OC(=O)c3ccco3)cc21 (centres undefined) | 18.4 µM (active)
Cc1ccc(CNC(=O)c2cccc(Nc3nc4ccccc4n4nnnc34)c2)cc1 | 20.6 µM (active)
Nc1ccc(/C=C/c2cc(Cl)nc3ccccc23)cc1 | 23.1 µM (active)
COc1ccccc1NS(=O)(=O)c1cc([N+](=O)[O-])ccc1N/N=C/c1c[nH]c2ccccc12 | 13 µM (active)
COc1ccc2cc(-c3nc(Cl)c4c5c(sc4n3)CC(C)CC5)c(=O)oc2c1 (centres undefined) | 20.6 µM (active)
O=C(O)c1ccccc1/C=N/Nc1ccc(S(=O)(=O)N2CCOCC2)cc1[N+](=O)[O-] | inactive
O=C(Nc1cc(Cl)ccc1-n1cncn1)c1ccc([N+](=O)[O-])s1 | 14 µM (active)
C=CCOc1c(Cl)cc(C(=S)N2CCCC2)cc1OCC | 14 µM (active)
CN(C)c1ccc(C2C=C(c3ccccc3)Nc3nnnn32)cc1 (centres undefined) | 16.4 µM (active)
COC(=O)c1cnc(Nc2cc(C)ccc2OC)c2ccccc12 | inactive
Nc1c(C(=O)N/N=C/c2ccc(F)cc2)oc2nc(-c3ccccc3)cc(-c3ccco3)c12 | 14 µM (active)
Cc1ccccc1NC(=O)c1ccc2c(c1)c(C)c(C)n2Cc1ccccc1 | 6.51 µM (active)
O=C1NC(=Nc2ccc(O)cc2)S/C1=C/c1ccco1 | 12.5 µM (active)
CC(/C=N/NC(=O)c1cccc(F)c1)=C\c1ccccc1 | 12.5 µM (active)
